From PubChem BioAssay (NCATS)
Records with an inconclusive call do not appear. A call without a number means that no potency is given here. Activity calls are given as the source filed them. Unless noted, calls follow the shape of the dose curve; as a rule, active = well fitted curve in the direction sought with a large enough effect; inconclusive = small, poorly fitted or top-dose-only effect, or another doubt; inactive = no such curve, though single readings can be large; an effect the other way counts as inactive or inconclusive.

Tests used:
[1] = biological target: Cytochrome P450 2D6 (Homo sapiens) (UniProt P10635); assay: Cytochrome P450 family 2 subfamily D member 6 (CYP2D6) small molecule antagonists: luciferase biochemical (cell-free) qHTS assay (AID 1645840; active = well fitted curve in the direction sought with a large enough effect in the repeat runs; an effect the other way counts as inactive or inconclusive; also: nearly all actives have a fitted effect of over 55% in size; also: potency is read from the fitted curve at half-maximal effect)
Cytochrome P450 2D6 (Homo sapiens), sequence (P10635 whole entry, looked up): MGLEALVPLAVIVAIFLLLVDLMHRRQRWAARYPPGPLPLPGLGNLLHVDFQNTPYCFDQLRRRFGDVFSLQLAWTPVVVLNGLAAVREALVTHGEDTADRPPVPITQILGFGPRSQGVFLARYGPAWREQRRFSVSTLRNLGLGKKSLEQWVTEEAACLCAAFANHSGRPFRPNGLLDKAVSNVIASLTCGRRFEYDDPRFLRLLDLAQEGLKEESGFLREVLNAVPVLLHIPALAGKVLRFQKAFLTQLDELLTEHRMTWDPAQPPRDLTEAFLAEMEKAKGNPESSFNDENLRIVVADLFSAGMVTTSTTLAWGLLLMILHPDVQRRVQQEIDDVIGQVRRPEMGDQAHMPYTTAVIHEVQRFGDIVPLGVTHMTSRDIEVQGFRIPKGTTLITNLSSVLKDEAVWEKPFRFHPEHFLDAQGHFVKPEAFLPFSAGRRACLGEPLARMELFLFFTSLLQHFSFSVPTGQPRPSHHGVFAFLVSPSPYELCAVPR
Method in brief: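 P450-Glo luminescent screen: recombinant CYP2D6 enzyme–proluciferin substrate mix preincubated with compound 10 min at room temperature, then NADPH regeneration added for 1 h at room temperature. Detection reagent added for 20 min; luciferin light read as relative luminescence units.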

[2] = biological target: Cytochrome P450 2C9 (Homo sapiens) (UniProt P11712); assay: Cytochrome P450 family 2 subfamily C member 9 (CYP2C9) small molecule antagonists: luciferase biochemical (cell-free) qHTS assay (AID 1645842; active = well fitted curve in the direction sought with a large enough effect in the repeat runs; an effect the other way counts as inactive or inconclusive; also: nearly all actives have a fitted effect of over 55% in size; also: potency is read from the fitted curve at half-maximal effect)
Cytochrome P450 2C9 (Homo sapiens), sequence (P11712 whole entry, looked up): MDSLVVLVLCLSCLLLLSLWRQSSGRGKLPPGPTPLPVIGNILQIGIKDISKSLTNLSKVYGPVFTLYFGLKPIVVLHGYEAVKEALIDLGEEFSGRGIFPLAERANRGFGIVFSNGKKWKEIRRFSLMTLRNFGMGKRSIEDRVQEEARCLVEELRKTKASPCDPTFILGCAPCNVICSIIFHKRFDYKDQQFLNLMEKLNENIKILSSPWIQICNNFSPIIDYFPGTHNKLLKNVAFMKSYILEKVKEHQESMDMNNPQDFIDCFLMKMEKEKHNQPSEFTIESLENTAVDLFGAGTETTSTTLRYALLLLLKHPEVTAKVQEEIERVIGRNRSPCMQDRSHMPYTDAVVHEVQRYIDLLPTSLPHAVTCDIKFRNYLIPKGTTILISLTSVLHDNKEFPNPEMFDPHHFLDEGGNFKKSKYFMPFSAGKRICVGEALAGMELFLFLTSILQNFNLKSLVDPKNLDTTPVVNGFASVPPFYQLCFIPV
Method in brief: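 Luminescence, after 20 min with luciferin detection reagent, reflected CYP2C9 turnover during a 1 h NADPH-driven reaction at 37C. Enzyme-substrate mix contained 0.4% bovine serum albumin and was preincubated with compound 10 min at room temperature.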

[3] = Primary redox qHTS assay for identification of artifact compounds. (AID 1845223)
Method in brief: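 Amplex Red (25 uM) and HRP (250 mU/mL) in HBSS, with compounds for 15 min, then 250 uM DTT for 30 min, room temperature, dark. Fluorescence 525/598 nm read; normalized to DMSO and 10 uM DA3003; Hill fit.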

CAOV3 = assay: Primary qHTS to identify gynecologic anti-cancer compounds using libraries of approved drugs and bioactive compounds (AID 1345084); conditions: Gynecologic cancer cell panel viability, ATPlite luminescence, 48 h; series mostly up to 57.5 µM; also: nearly all actives have a fitted effect of over 55% in size; also: potency is read from the fitted curve at half-maximal effect
Method in brief: (§1)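 Cells, 1,000 per well, plated 16 h, then exposed 48 h at 37 C to compounds. Viability by ATPlite luminescence after 15 min at room temperature.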

[4] = Primary fluorescence-based thiol-reactive (MSTI) qHTS assay for identification of artifact compounds. (AID 1845221);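 also: thiol-reactive compounds lower the probe fluorescence signal; nearly all actives have a fitted effect of over 65% in size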
Method in brief: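 MSTI probe at 4 uM final in 2% DMSO/PBS pH 7.4; compounds, 1 h at room temperature in dark. Fluorescence Ex/Em 525/598 nm, normalised to Acetyl-MSTI and MSTI, fitted to 4-parameter Hill.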

PA-1 = assay: Primary qHTS to identify gynecologic anti-cancer compounds using libraries of approved drugs and bioactive compounds (AID 1345084); conditions: Gynecologic cancer cell panel viability, ATPlite luminescence, 48 h; series mostly up to 57.5 µM; also: nearly all actives have a fitted effect of over 55% in size; also: potency is read from the fitted curve at half-maximal effect
Method in brief: as §1

[5] = biological target: Luciferin 4-monooxygenase (Photinus pyralis) (UniProt P08659); assay: Biochemical firefly luciferase enzyme assay for NPC (AID 624030);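 also: purified P. pyralis luciferase at 10 nM with luciferin and ATP substrate; nearly all actives have a fitted effect of over 70% in size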
Luciferin 4-monooxygenase (Photinus pyralis), sequence (P08659 whole entry, looked up): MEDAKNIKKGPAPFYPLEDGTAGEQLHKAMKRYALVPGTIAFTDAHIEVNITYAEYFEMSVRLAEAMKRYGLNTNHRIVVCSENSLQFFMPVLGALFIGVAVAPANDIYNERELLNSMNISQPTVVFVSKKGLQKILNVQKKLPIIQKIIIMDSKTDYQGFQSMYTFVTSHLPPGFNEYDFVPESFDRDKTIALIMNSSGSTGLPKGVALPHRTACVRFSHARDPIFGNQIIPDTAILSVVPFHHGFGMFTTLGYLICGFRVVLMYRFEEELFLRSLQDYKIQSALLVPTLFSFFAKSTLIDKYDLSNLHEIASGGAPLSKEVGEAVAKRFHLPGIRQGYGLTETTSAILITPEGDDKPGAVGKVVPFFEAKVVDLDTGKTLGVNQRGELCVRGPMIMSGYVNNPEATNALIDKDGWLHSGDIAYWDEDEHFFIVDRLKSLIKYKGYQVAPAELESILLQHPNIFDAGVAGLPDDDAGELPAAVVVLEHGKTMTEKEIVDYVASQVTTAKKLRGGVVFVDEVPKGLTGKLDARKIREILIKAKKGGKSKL
Method in brief: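 Counter-screen for direct inhibition of the luciferase enzyme by approved-drug library compounds, run at 10 nM enzyme in 50 mM Tris acetate (final). Luminescence was read within 5 min of enzyme-buffer addition and normalized to PTC124 versus DMSO (0%).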

[6] = qHTS Assay for Identifying Gametocytocidal Compounds (AID 743244);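 also: actives lower the fluorescent signal which means gametocytes are killed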; conditions: P. falciparum 3D7 stage III-V gametocytes, alamarBlue, 72 h; max response: stronger effect = lower value
Method in brief: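 Stage III-V P. falciparum 3D7 gametocytes, 20,000 per well, were exposed to compounds for 72 h at 37C, 5% CO2. AlamarBlue was then added for 24 h and viability was read as fluorescence at Ex 525/Em 598 nm.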

[7] = Drug repurposing screens with cells derived from glioblastoma tumor samples (AID 1345199); conditions: GBM patient neurospheres viability, ATP luminescence, 48 h; also: nearly all actives have a fitted effect of over 40% in size
Method in brief: (§2)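 Four patient lines of CD133+ GBM neurospheres were screened at several concentrations; hits were retested in those lines plus three slower-growing GBM lines, using 48-hour treatment and ATP-based viability.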

astro = assay: as above; conditions: viability, ATP luminescence, 48 h; series mostly up to 45.9 µM
Method in brief: as §2

[8] = qHTS to identify inhibitors of the type 1 interferon - major histocompatibility complex class I in skeletal muscle: primary screen against the NCATS Mechanism Interrogation Plate v5.0 (MIPE) Libary (AID 1347411); also: potency is read from the fitted curve at half-maximal effect; nearly all actives have a fitted effect of over 65% in size
Method in brief: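 Immortalized human C25cl48 myoblasts with HiBit knocked into endogenous HLA-B*08:01 were stimulated with 4.0 ng/ml IFN-beta and exposed to compounds (11-point 1:3 titration, top 46 uM final) for 24 hrs at 37 C; HiBiT lytic luminescence measured.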

[9] = biological target: Catechol O-methyltransferase (Homo sapiens) (UniProt P21964); assay: Confirmatory Screen for Target Class Profiling of Small Molecule Inhibitors of Methyltransferases (AID 1745852); conditions: MTase-Glo luminescence, SAH detection, recombinant enzyme; measured here: COMT max response; stronger effect = lower value
Catechol O-methyltransferase (Homo sapiens), sequence (P21964 whole entry, looked up): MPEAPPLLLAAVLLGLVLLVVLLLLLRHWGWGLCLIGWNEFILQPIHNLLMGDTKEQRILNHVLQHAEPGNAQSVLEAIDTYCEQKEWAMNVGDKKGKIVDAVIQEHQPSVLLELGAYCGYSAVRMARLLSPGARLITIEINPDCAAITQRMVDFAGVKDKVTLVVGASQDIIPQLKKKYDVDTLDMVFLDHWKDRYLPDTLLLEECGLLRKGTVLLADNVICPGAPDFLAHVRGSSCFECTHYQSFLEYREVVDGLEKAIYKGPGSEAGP

[10] = biological target: Guanidinoacetate N-methyltransferase (Homo sapiens) (UniProt Q14353); assay: as above; conditions: activity change, negative = inhibition: at 57.3 µM (top of the series) unless noted
[11] = biological target: Nicotinamide N-methyltransferase (Homo sapiens) (UniProt P40261); assay: as above; conditions: MTase-Glo luminescence, SAH detection, recombinant enzyme; measured here: NNMT max response; stronger effect = lower value
Nicotinamide N-methyltransferase (Homo sapiens), sequence (P40261 whole entry, looked up): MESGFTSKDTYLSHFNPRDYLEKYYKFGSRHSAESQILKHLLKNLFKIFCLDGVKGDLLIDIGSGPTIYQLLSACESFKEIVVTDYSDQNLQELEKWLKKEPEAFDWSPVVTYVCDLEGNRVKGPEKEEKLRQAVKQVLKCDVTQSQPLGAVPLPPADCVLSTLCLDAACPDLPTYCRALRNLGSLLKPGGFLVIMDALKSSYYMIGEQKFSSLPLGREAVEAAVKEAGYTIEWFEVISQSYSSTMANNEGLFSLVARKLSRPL

[12] = biological target: Phenylethanolamine N-methyltransferase (Homo sapiens) (UniProt P11086); assay: as above; conditions: MTase-Glo luminescence, SAH detection, recombinant enzyme; measured here: PNMT max response; stronger effect = lower value
Phenylethanolamine N-methyltransferase (Homo sapiens), sequence (P11086 whole entry, looked up): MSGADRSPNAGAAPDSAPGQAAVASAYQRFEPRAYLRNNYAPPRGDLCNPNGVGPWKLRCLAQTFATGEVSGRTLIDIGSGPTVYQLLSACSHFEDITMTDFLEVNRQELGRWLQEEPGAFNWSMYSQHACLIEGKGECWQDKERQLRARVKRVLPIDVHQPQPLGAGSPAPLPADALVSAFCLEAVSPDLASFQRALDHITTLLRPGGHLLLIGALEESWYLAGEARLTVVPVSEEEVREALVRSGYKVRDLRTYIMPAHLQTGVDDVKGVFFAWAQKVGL

FC(F)(F)c1ccc(CNc2ccc(Cc3c[nH]c4ncccc34)cn2)cc1
Potency [1]: 190 nM (active)
Potency [2]: 1200 nM (active)
Potency [3]: inactive
Potency (CAOV3): inactive

CCOc1cc(CNC2CCCC2)cc(Cl)c1OCc1ccc(Cl)cc1
Potency [1]: 1510 nM (active)
Potency [2]: 19000 nM (active)
Potency [4]: inactive

CCOc1ccc(-c2nc(-c3cccc4c3CCC4NCCO)no2)cc1OCC (stereo not drawn)
Potency [1]: inactive
Potency [2]: inactive
Potency [4]: inactive
Potency [3]: inactive
Potency (PA-1): inactive

CC(C)COc1ccc(CNC(=O)N(Cc2ccc(F)cc2)C2CCN(C)CC2)cc1
Potency [1]: 5350 nM (active)
Potency [3]: inactive

CCOC(=O)CN[C@@H](C(=O)N1CC[C@H]1C(=O)NCc1ccc(/C(N)=N/O)cc1)C1CCCCC1
Potency [5]: inactive
max response [6]: 9.4% (inactive)
activity, negative = cell killing ([7]; at 45.9 µM (top of the series), tumour line B): -9.76% (inactive)
activity, negative = cell killing ([7]; at 45.9 µM (top of the series), tumour line D): -14.5% (inactive)
activity, negative = cell killing ([7]; at 46 µM (top of the series), tumour line A): -18.3% (inactive)
activity, negative = cell killing ([7]; at 46.1 µM (top of the series), tumour line C): -15.2% (inactive)
Potency (astro): inactive

CC(=O)Nc1nc2c(Oc3cc(-c4ccc(C(F)(F)F)cc4)ncn3)cccc2s1
Potency [2]: 10700 nM (active)
Potency [3]: inactive

C[C@@H]1CCNC(=O)c2cc3ccc(C(=O)Nc4nc5ccccc5n4CCCN(C)C)cc3n21
Potency [2]: inactive
Potency [4]: inactive
Potency [3]: inactive
Potency (CAOV3): 25100 nM (active)
Potency (PA-1): inactive

Cc1c(C(=O)NCCCO)cnn1-c1nc(-c2cccc(C(F)(F)F)c2)cs1
Potency [2]: 2390 nM (active)
Potency [4]: inactive
Potency (PA-1): inactive

CC1CCC2(NC1)OC1CC3C4CC=C5CC(O[C@@H]6O[C@H](CO)[C@@H](O[C@@H]7O[C@@H](C)[C@H](O)[C@@H](O)[C@H]7O)[C@H](O)[C@H]6O[C@@H]6O[C@@H](C)[C@H](O)[C@@H](O)[C@H]6O)CCC5(C)C4CCC3(C)C1C2C (stereo partly drawn)
activity change, negative = thiol reactive [4]: 179% [at 11.5 µM] (inactive)

OC(CNCCc1c[nH]c2ccccc12)Cn1c2ccccc2c2ccccc21 (stereo not drawn)
Potency [1]: 268 nM (active)
Potency [2]: 952 nM (active)
Potency [3]: inactive
Potency (PA-1): inactive

C=CC(=O)Nc1cccc(Nc2nc(Nc3ccc(Oc4ccnc(C(=O)NC)c4)cc3)ncc2F)c1
Potency [8]: 18600 nM (active)
Potency [2]: 1510 nM (active)
activity [9]: -5.97%
activity change, negative = inhibition [10]: -5.15%
activity [11]: -53.4%
activity [12]: -10.6%
Potency [4]: inactive
Potency [3]: inactive

N#Cc1ccc(-c2ccc(NC(=O)Nc3ccc(-c4ccnc5nc[nH]c45)cc3)cc2)cc1
Potency [4]: inactive

C=C1C(=O)O[C@H]2[C@H]1[C@@H](OC(=O)/C(C)=C\C)C[C@]1(C)O[C@@H]1[C@H]1O[C@H]1C(=C)[C@H]2O
Potency [4]: inactive
Potency [3]: inactive
Potency (PA-1): 12600 nM (active)
